From ChEMBL document CHEMBL1157539, “Thousands of chemical starting points for antimalarial lead identification” (Nature, 2010)

Legend:
Assay type in all cases: functional
[1] = tested on: Plasmodium falciparum; experiment: GSK_TCMDC: Inhibition of Plasmodium falciparum 3D7 in whole red blood cells, using parasite LDH activity as an index of growth. Test compounds present at 2uM
[2] = tested on: Plasmodium falciparum; experiment: GSK_TCMDC: Inhibition of Plasmodium falciparum Dd2 in whole red blood cells, using parasite LDH activity as an index of growth. Test compounds present at 2uM
[3] = tested on: HepG2; experiment: GSK_TCMDC: Percent inhibition of human HepG2 cell line. Test compounds present at 10uM.

SMILES: COc1ccc2nccc([C@@H](O)CN3CCC(NC(=O)/C=C/c4ccc(F)c5ccccc45)CC3)c2c1
- Inhibition [1]: 100%
- Inhibition [2]: 75%
- Inhibition [3]: 37%

SMILES: CC(C)CCNC(=O)C1Cc2c([nH]c3cc(Cl)ccc23)C2(CCN(CCc3ccccc3)CC2)N1 (configuration not stated)
- Inhibition [1]: 100%
- Inhibition [2]: 55%
- Inhibition [3]: 17%

SMILES: CCC[C@@H](/C=N/N(C)C(=O)OC(C)(C)C)NC(=O)[C@H](CC(C)C)NC(=O)c1cc2cccc(OC)c2o1
- Inhibition [1]: 88%
- Inhibition [2]: 61%
- Inhibition [3]: 5%

SMILES: COc1cc2nc(N3CCC(CNC(=O)c4ccc(-c5cccc(C#N)c5)cc4)CC3)nc(N)c2cc1OC
- Inhibition [1]: 100%
- Inhibition [2]: 100%
- Inhibition [3]: 18%

SMILES: NC1CCN(c2nc(NCCCc3ccc(O)cc3)nc(NCc3ccccc3-c3ccccc3)n2)CC1.O=C(O)C(F)(F)F
- Inhibition [1]: 100%
- Inhibition [2]: 45%
- Inhibition [3]: 11%

SMILES: CCOc1cc(C(=O)Nc2cccnc2)cc(Br)c1OCCC(C)C
- Inhibition [1]: 88%
- Inhibition [2]: 51%
- Inhibition [3]: 4%

SMILES: N=C(N)Nc1nc(-c2cccc(NC(=O)CCCCCCCON3C(N)=NC(N)=NC34CCCCC4)c2)cs1
- Inhibition [1]: 96%
- Inhibition [2]: 89%
- Inhibition [3]: 1%

SMILES: Cc1cc(-c2ccc(CNCc3ccc(F)cc3)cc2)ccc1S(=O)(=O)NCCN1CCCC1.O=C(O)C(F)(F)F
- Inhibition [1]: 100%
- Inhibition [2]: 41%
- Inhibition [3]: 95%

SMILES: CN1CCC(N(Cc2ccc(N3CCN(Cc4c[nH]c5ccc(Cl)cc45)CC3)nc2)C2CC2)CC1
- Inhibition [1]: 100%
- Inhibition [2]: 76%
- Inhibition [3]: 96%

SMILES: CC(C)(C)CN1C(=O)C(c2ccccc2)(c2ccccc2)N=C1N.O=CO
- Inhibition [1]: 98%
- Inhibition [2]: 94%
- Inhibition [3]: 32%

SMILES: Cc1cccc2nc(-c3cccc(-c4ccc(NC(=O)C(C)C(=O)NC(C)C)cc4)c3)[nH]c12 (configuration not stated)
- Inhibition [1]: 85%
- Inhibition [2]: 26%
- Inhibition [3]: 13%

SMILES: COc1ccc(C2CC(c3cccs3)=NN2C(=O)CNc2cccc(C#N)c2)cc1OC (configuration not stated)
- Inhibition [1]: 87%
- Inhibition [2]: 35%
- Inhibition [3]: 8%

SMILES: COc1ccc2nc(-c3ccccc3)cc(NCCCNc3cc(-c4ccccc4)nc4ccc(OC)cc34)c2c1.Cl
- Inhibition [1]: 99%
- Inhibition [2]: 99%
- Inhibition [3]: 100%

SMILES: COc1ccc(C2NCCc3c2[nH]c2ccccc32)cc1CN1CCN(c2ccc(F)cc2)CC1.Cl (configuration not stated)
- Inhibition [1]: 97%
- Inhibition [2]: 56%
- Inhibition [3]: 37%

SMILES: CN1CCC[C@@H](Oc2cc3c(cc2Br)CCN3C(=O)Nc2ccc(-c3ccncc3)c(Cl)c2)C1
- Inhibition [1]: 99%
- Inhibition [2]: 64%
- Inhibition [3]: 26%

SMILES: CCCCc1ccc(Cc2cnc3nc(N)nc(N)c3c2C)cc1
- Inhibition [1]: 96%
- Inhibition [2]: 5%
- Inhibition [3]: 64%

SMILES: CC(C)CNCc1ccc(-c2ccccc2CNC2CCN(Cc3ccccc3)CC2)cc1.O=C(O)C(F)(F)F
- Inhibition [1]: 100%
- Inhibition [2]: 41%
- Inhibition [3]: 28%

SMILES: CCNc1cc(C(=O)N[C@@H](Cc2ccccc2)[C@H](O)CNC(C)(C)CCCC(C)C)cc(N2CCCC2=O)c1.O=CO
- Inhibition [1]: 100%
- Inhibition [2]: 81%
- Inhibition [3]: 0%

SMILES: CC(C)(C)N1CCC(N(Cc2ccc(-c3ccc(C(F)(F)F)cc3)cc2)C(=O)Cn2c(CCc3cccc(F)c3F)cc(=O)c3ccccc32)CC1.O=C(O)C(O)C(O)C(=O)O
- Inhibition [1]: 100%
- Inhibition [2]: 97%
- Inhibition [3]: 100%

SMILES: SC(=Nc1ccc2c(c1)OCCO2)NN=Cc1ccccn1
- Inhibition [1]: 82%
- Inhibition [2]: 33%
- Inhibition [3]: 55%

SMILES: CC(C)CN(Cc1c(O)ccc2[nH]c(-c3ccc(F)cc3F)nc12)CC(C)C
- Inhibition [1]: 98%
- Inhibition [2]: 92%
- Inhibition [3]: 11%

SMILES: CC=Cc1cc(Cc2c[nH]c(=N)[nH]c2=N)cc(CCC)c1OC
- Inhibition [1]: 97%
- Inhibition [2]: 1%
- Inhibition [3]: 16%

SMILES: Cc1ccc(CN2CCN(c3cc4c(cc3Cl)CCN4C(=O)Cc3ccc(Cl)c(NC(=O)Nc4cccc(C#N)c4)c3)CC2)cc1
- Inhibition [1]: 92%
- Inhibition [2]: 29%
- Inhibition [3]: 3%

SMILES: CCCCCCCN(Cc1ccc(OC(C)(C)C(=O)OCC)cc1)C(=O)Nc1ccccc1OC(F)(F)F
- Inhibition [1]: 95%
- Inhibition [2]: 68%
- Inhibition [3]: 0%

SMILES: Cc1cc(N2CCCC2)nc(Nc2ccc(NC(=O)C(C)(C)C)cc2)n1
- Inhibition [1]: 95%
- Inhibition [2]: 15%
- Inhibition [3]: 24%

SMILES: COc1ccc2nccc(NCC3(O)CCN(CCc4ccc5c(c4)OCCO5)CC3)c2n1.Cl
- Inhibition [1]: 100%
- Inhibition [2]: 87%
- Inhibition [3]: 35%

SMILES: CN(C)CCN(C)Cc1ccc(-c2cccc(NC(=O)c3cccc(C#N)c3)c2)cc1.O=C(O)C(F)(F)F
- Inhibition [1]: 94%
- Inhibition [2]: 11%
- Inhibition [3]: 23%

SMILES: CCc1cc2c(=O)c(-c3nc(C)cs3)c(N)oc2c(CN2CCCCC2)c1O
- Inhibition [1]: 99%
- Inhibition [2]: 97%
- Inhibition [3]: 0%

SMILES: C=CCc1cccc(CN2CCC(c3cc(O)nc(-c4ccccn4)n3)CC2)c1O
- Inhibition [1]: 91%
- Inhibition [2]: 75%
- Inhibition [3]: 46%

SMILES: C=CCN1C(=O)CN(S(=O)(=O)c2ccc(-n3nc(C)cc3C)cc2)C1=S
- Inhibition [1]: 93%
- Inhibition [2]: 0%
- Inhibition [3]: 5%

SMILES: O=C(NCCN1CCN(S(=O)(=O)c2ccc(OC3CCNCC3)c(Br)c2)CC1)c1ccc(Cl)c(Cl)c1.O=C(O)C(F)(F)F
- Inhibition [1]: 89%
- Inhibition [2]: 0%
- Inhibition [3]: 1%

SMILES: O=C(Nc1ccc(Cl)cc1)Nc1ccc(-c2cccc(-c3nc4ccccc4[nH]3)c2)cc1
- Inhibition [1]: 100%
- Inhibition [2]: 78%
- Inhibition [3]: 69%

SMILES: COc1ccccc1-n1c(SCC(=O)c2ccc3c(c2)CC(=O)N3C)nnc1-c1cccs1
- Inhibition [1]: 95%
- Inhibition [2]: 55%
- Inhibition [3]: 7%

SMILES: Cc1noc(NC(=O)c2sc3ccccc3c2O)c1C
- Inhibition [1]: 90%
- Inhibition [2]: 50%
- Inhibition [3]: 0%

SMILES: CCC(C)C#Cc1c(C)nc(N)nc1N (configuration not stated)
- Inhibition [1]: 96%
- Inhibition [2]: 0%
- Inhibition [3]: 53%

SMILES: CC(C)(C)c1ccc(CNCC(C)(C)c2nc(-c3ccnc(N)n3)c(-c3ccc(Cl)c(O)c3)[nH]2)cc1.Cl
- Inhibition [1]: 100%
- Inhibition [2]: 54%
- Inhibition [3]: 28%

SMILES: N=C(N)c1ccc(C=Cc2ccc(C(=N)N)cc2O)cc1.O=S(=O)(O)CCO
- Inhibition [1]: 92%
- Inhibition [2]: 80%
- Inhibition [3]: 10%

SMILES: CCC(=O)N(c1ccccc1)C1CCN(CCCC(NC(=O)c2cc(C(F)(F)F)cc(C(F)(F)F)c2)c2ccc(Cl)c(Cl)c2)CC1 (configuration not stated)
- Inhibition [1]: 96%
- Inhibition [2]: 57%
- Inhibition [3]: 24%

SMILES: O=C(Nc1cccc(-c2nc3ccccc3[nH]2)c1)c1cccc(NC(=O)c2ccco2)c1
- Inhibition [1]: 91%
- Inhibition [2]: 45%
- Inhibition [3]: 9%

SMILES: COc1ccc2cc(-c3nc(-c4c(Cl)cccc4Cl)[nH]c3-c3ccnc(NCCCN4CCCCC4C)c3)ccc2c1.O=C(O)C(F)(F)F (configuration not stated)
- Inhibition [1]: 94%
- Inhibition [2]: 86%
- Inhibition [3]: 19%

SMILES: O=C(c1ccc([N+](=O)[O-])o1)N1CCN(c2nc3c(Cl)cccc3s2)CC1
- Inhibition [1]: 91%
- Inhibition [2]: 87%
- Inhibition [3]: 0%

SMILES: Cl.O=C(NC1CCN(CC2(c3ccc(Cl)cc3)CCCCC2)CC1)c1cc[nH]n1
- Inhibition [1]: 98%
- Inhibition [2]: 96%
- Inhibition [3]: 0%

SMILES: CN(CCS(C)(=O)=O)Cc1ccc(-c2ccc3ncnc(Nc4ccc(OCc5cccc(F)c5)c(Cl)c4)c3c2)o1.Cc1ccc(S(=O)(=O)O)cc1
- Inhibition [1]: 100%
- Inhibition [2]: 65%
- Inhibition [3]: 25%

SMILES: OC(CNCc1ccccc1Oc1ccccc1)c1cccc(C(F)(F)F)c1 (configuration not stated)
- Inhibition [1]: 100%
- Inhibition [2]: 98%
- Inhibition [3]: 0%

SMILES: COc1ccc(Nc2nccc(N3CCC(NC(=O)C(C)c4ccc(Cl)cc4)CC3)n2)cc1 (configuration not stated)
- Inhibition [1]: 94%
- Inhibition [2]: 52%
- Inhibition [3]: 18%

SMILES: CCN1CCc2nc3ccccc3c(C(=O)Nc3ccc(C#N)cc3)c2C1
- Inhibition [1]: 99%
- Inhibition [2]: 72%
- Inhibition [3]: 24%

SMILES: CCc1ccccc1N1CCN(CCCCNC(=O)c2ccc(NC(=O)c3ccc(Cl)cc3)cc2)CC1
- Inhibition [1]: 96%
- Inhibition [2]: 4%
- Inhibition [3]: 21%

SMILES: COc1cc(C(=O)Nc2cccc(-c3cn4cccc(C)c4n3)c2)cc(OC)c1OC
- Inhibition [1]: 99%
- Inhibition [2]: 77%
- Inhibition [3]: 0%

SMILES: O=C(Nc1cccc(C(F)(F)F)c1)c1cccc(S(=O)(=O)NCC2CCN(CC3CCCCC3)CC2)c1.O=C(O)C(F)(F)F
- Inhibition [1]: 97%
- Inhibition [2]: 5%
- Inhibition [3]: 27%

SMILES: COc1ccc2nccc(NC(=O)N3CCC(NCc4cc5c(F)ccc(F)c5[nH]4)CC3)c2n1.O=C(O)C(=O)O
- Inhibition [1]: 99%
- Inhibition [2]: 40%
- Inhibition [3]: 6%

SMILES: CN(C)C(CNC(=O)c1cc(-c2ccncc2)c(-c2ccc(NC(=O)Nc3cccc(Cl)c3)cc2)o1)c1ccccc1.O=C(O)C(F)(F)F (configuration not stated)
- Inhibition [1]: 100%
- Inhibition [2]: 100%
- Inhibition [3]: 12%

SMILES: CCO[C@H]1CN[C@H](C#Cc2cc3c(Nc4ccc(OCc5cccc(F)c5)c(Cl)c4)ncnc3s2)C1.O=C(O)C(F)(F)F
- Inhibition [1]: 100%
- Inhibition [2]: 37%
- Inhibition [3]: 8%

SMILES: Br.Cc1ccc(OCCCON2C(=N)N=C(N)NC2(C)C)cc1C
- Inhibition [1]: 96%
- Inhibition [2]: 94%
- Inhibition [3]: 57%

SMILES: CCSc1nnc(C2CCCN(CC(=O)Nc3cc(C(F)(F)F)ccc3Cl)C2)n1CC (configuration not stated)
- Inhibition [1]: 99%
- Inhibition [2]: 96%
- Inhibition [3]: 0%

SMILES: COc1ccccc1-c1ccc(C(=O)NCC2CCCN(Cc3cccc(C(F)(F)F)c3)C2)s1.O=C(O)C(F)(F)F (configuration not stated)
- Inhibition [1]: 81%
- Inhibition [2]: 37%
- Inhibition [3]: 18%

SMILES: O=C(Nc1ccc(N2CCN(Cc3c[nH]c4cc(F)ccc34)CC2)cc1)c1ccccc1-c1ccc(C(F)(F)F)cc1
- Inhibition [1]: 85%
- Inhibition [2]: 7%
- Inhibition [3]: 20%

SMILES: COc1cccc(CCc2ccc(O)c3c2C[C@H]2C[C@H]4[C@H](N(C)C)C(O)=C(C(N)=O)C(=O)[C@@]4(O)C(O)=C2C3=O)c1.Cl
- Inhibition [1]: 93%
- Inhibition [2]: 67%
- Inhibition [3]: 43%

SMILES: COc1cc(/C=C/C(=O)NC2CCC(N3CCC(c4ccccc4C)CC3)CC2)cc(OC)c1 (configuration not stated)
- Inhibition [1]: 89%
- Inhibition [2]: 11%
- Inhibition [3]: 51%

SMILES: COc1ccc2[nH]cc(C3CCN(CCCCNC(=O)c4ccc(NC(=O)c5ccc(Cl)cc5)cc4)CC3)c2c1
- Inhibition [1]: 98%
- Inhibition [2]: 16%
- Inhibition [3]: 17%
